Source: the supplement of paper PMC11001985
Unmarked numbers belong to inactive results.

Compound: C#CCNC(=O)CCSSCCC(=O)NCCc1ccc(C=O)c(C=O)c1
Assay: lysine labeling ratio R10:1 (500 µM / 50 µM probe), SILAC-ABPP in living cells; higher = lower intrinsic lysine reactivity toward the probe, active = 2 or less
Settings: HeLa; probe concentrations 500 vs 50 µM
Procedure, shortened: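 For each lysine, R is the median over forward and reverse replicates of the filtered median MS1 peptide ratio of high probe to low probe. The probe, an alkyne-tagged, disulfide-linked lysine probe, was given at 500 µM or 50 µM to living SILAC light and heavy HeLa cells in PBS at room temperature, with label swaps. Values are capped at 20.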

UniProt O75369, sequence (O75369 whole entry): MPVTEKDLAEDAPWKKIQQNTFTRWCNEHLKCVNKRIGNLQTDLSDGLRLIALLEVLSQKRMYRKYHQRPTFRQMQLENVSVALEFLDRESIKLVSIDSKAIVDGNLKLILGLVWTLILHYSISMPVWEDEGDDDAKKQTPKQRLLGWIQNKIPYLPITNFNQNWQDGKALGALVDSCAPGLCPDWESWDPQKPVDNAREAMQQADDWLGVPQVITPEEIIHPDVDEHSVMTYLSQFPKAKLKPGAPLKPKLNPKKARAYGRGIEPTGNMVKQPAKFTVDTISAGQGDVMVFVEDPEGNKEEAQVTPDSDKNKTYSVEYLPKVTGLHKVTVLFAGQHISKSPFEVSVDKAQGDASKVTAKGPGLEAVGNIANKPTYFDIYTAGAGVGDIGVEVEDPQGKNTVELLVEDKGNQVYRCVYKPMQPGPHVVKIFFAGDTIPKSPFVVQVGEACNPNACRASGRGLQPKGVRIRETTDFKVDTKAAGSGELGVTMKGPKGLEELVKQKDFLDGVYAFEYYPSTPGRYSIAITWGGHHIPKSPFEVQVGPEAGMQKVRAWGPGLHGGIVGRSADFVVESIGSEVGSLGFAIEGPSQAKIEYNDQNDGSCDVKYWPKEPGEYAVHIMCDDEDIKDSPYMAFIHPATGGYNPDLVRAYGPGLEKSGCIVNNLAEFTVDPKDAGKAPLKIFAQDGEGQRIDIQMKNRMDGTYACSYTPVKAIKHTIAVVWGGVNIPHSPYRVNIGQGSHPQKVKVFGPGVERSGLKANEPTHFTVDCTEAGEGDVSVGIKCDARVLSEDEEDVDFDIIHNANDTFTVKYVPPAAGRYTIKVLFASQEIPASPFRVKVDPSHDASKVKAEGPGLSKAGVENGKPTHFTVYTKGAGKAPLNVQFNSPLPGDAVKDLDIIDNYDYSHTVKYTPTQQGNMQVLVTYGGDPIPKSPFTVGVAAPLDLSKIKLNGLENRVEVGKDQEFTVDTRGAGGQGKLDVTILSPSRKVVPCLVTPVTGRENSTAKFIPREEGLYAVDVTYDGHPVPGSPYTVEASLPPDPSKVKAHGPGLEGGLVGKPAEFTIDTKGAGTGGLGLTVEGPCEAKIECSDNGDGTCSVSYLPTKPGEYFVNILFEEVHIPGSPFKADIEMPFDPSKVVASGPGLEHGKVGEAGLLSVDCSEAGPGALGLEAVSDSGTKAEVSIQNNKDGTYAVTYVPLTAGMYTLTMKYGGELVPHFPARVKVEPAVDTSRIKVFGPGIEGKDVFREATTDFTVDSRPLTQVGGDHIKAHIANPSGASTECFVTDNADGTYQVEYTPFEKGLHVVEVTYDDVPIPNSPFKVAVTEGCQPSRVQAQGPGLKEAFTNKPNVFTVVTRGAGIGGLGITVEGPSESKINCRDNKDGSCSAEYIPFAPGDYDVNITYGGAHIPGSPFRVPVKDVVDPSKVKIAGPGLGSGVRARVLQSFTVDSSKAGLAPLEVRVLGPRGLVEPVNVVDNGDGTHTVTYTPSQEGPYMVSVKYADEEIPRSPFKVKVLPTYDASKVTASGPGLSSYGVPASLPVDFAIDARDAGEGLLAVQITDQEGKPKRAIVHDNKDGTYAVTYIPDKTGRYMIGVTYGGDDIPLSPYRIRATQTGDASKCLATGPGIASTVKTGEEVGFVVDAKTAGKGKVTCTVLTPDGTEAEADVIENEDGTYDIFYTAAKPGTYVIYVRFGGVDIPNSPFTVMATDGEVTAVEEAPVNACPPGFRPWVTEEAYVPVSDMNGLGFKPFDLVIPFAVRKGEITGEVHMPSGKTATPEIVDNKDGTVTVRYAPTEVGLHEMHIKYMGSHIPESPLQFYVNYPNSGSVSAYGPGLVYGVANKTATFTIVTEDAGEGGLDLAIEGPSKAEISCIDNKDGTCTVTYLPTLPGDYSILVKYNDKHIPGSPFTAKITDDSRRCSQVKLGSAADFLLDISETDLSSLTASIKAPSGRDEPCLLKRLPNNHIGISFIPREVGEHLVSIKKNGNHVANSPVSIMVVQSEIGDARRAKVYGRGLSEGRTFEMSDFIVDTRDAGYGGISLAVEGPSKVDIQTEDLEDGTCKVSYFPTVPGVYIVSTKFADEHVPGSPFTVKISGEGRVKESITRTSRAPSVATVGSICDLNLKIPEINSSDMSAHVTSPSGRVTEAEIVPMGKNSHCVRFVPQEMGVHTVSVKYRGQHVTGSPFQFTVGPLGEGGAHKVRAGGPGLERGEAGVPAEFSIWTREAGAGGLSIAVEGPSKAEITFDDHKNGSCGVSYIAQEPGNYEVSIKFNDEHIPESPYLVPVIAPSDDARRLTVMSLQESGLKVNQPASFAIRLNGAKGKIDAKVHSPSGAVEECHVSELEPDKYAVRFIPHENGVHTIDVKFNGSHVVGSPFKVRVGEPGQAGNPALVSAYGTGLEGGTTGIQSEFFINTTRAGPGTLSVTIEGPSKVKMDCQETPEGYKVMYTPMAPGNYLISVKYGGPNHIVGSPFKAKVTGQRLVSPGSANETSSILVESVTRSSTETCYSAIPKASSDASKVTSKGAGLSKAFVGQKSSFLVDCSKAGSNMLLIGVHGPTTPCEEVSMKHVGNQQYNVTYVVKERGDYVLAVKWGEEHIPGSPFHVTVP
UniProt P35579, sequence (P35579 whole entry): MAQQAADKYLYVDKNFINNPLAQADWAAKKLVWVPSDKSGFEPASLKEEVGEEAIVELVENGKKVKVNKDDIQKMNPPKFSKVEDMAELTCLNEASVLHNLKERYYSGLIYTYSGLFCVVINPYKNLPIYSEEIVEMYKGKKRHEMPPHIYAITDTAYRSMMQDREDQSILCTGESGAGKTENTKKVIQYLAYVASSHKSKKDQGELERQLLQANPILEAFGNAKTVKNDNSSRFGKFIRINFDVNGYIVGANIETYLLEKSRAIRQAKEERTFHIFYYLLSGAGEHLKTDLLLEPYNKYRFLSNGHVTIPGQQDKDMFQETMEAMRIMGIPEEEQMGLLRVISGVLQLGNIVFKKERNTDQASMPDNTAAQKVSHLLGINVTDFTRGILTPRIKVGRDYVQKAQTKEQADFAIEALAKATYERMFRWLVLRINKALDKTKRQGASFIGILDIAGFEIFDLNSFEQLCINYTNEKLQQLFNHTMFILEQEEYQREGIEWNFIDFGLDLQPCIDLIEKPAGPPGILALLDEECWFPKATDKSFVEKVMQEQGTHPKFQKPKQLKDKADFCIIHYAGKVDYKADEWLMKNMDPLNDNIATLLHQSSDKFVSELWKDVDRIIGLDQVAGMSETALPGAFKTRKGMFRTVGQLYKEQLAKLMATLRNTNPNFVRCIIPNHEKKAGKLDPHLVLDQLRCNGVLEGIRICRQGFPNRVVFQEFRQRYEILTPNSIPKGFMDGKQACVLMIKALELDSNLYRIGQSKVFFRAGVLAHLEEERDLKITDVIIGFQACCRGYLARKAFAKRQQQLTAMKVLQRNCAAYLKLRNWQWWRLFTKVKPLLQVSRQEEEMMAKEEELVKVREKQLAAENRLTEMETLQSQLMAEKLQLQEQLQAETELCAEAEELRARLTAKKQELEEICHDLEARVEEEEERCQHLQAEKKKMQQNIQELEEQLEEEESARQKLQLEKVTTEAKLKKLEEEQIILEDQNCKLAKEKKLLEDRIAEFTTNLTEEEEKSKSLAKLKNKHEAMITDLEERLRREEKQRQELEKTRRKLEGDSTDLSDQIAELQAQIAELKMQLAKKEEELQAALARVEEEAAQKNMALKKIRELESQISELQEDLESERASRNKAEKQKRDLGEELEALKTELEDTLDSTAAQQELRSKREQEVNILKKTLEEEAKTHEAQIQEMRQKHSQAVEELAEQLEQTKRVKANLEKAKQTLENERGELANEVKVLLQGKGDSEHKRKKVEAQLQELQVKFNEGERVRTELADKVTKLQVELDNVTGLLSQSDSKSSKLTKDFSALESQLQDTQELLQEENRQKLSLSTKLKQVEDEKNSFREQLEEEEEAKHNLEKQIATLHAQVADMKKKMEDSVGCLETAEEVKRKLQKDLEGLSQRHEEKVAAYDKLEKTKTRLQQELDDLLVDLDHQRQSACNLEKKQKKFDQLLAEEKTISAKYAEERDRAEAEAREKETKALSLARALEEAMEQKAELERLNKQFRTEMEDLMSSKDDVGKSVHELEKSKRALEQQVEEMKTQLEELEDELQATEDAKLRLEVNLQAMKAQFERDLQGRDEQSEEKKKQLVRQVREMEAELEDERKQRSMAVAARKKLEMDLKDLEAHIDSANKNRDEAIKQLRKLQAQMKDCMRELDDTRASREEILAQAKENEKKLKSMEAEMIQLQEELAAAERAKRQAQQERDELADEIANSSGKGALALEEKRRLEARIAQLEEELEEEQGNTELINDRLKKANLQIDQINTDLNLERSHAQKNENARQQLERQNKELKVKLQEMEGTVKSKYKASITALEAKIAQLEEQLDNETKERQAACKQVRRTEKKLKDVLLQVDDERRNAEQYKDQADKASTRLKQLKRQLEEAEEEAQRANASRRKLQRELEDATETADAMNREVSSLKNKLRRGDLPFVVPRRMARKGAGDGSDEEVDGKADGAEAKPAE
UniProt P12956, sequence (P12956 whole entry): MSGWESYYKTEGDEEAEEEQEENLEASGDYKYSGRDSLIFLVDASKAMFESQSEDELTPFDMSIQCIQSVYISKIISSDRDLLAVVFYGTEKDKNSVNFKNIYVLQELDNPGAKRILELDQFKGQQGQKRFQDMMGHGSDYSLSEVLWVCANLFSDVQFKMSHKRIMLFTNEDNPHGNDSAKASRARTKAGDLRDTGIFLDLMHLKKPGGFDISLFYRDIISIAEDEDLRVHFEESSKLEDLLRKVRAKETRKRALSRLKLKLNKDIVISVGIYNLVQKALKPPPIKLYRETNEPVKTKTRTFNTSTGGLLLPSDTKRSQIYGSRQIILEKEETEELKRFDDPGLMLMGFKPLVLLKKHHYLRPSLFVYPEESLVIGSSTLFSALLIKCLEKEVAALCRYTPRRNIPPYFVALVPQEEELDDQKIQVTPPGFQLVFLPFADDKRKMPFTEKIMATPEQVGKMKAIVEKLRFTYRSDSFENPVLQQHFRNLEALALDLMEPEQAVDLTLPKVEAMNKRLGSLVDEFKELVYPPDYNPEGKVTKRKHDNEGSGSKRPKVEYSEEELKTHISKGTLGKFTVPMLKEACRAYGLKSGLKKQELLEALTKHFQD

| Target | lysine labeling ratio R10:1 |
| --- | --- |
| CCT6A (lysine site: K530) (UniProt P40227) | 4.16 |
| HSPB1 (lysine site: K123) (UniProt P04792) | 2.35 |
| FLNB (lysine site: K409) (UniProt O75369) | 2.05 |
| PPL (lysine site: K1339) (UniProt O60437) | 1.34 (active) |
| FN1 (lysine site: K2072) (UniProt P02751) | 9.06 |
| ACTN1 (lysine site: K741) (UniProt P12814) | 1.15 (active) |
| IMPDH2 (lysine site: K511) (UniProt P12268) | 3.35 |
| ITGB1 (lysine site: K163) (UniProt P05556) | 2.37 |
| PRCP (lysine site: K228) (UniProt P42785) | 2.59 |
| NPR3 (lysine site: K456) (UniProt P17342) | 0.78 (active) |
| CTTN (lysine site: K235) (UniProt Q14247) | 1.56 (active) |
| AGRN (lysine site: K1589) (UniProt O00468) | 5.07 |
| HSPA8 (lysine site: K251) (UniProt P11142) | 1.57 (active) |
| UniProt Q12884 (lysine site: K334) | 3.23 |
| UniProt P62273 (lysine site: K33) | 1.51 (active) |
| MCAM (lysine site: K236) (UniProt P43121) | 6.1 |
| UniProt P62269 (lysine site: K137) | 3.21 |
| CD151 (lysine site: K132) (UniProt P48509) | 2.31 |
| TALDO1 (lysine site: K321) (UniProt P37837) | 0.79 (active) |
| IGF2R (lysine site: K1862) (UniProt P11717) | 1.81 (active) |
| VASN (lysine site: K133) (UniProt Q6EMK4) | 4.74 |
| HNRNPA1 (lysine site: K166) (UniProt P09651) | 7.94 |
| DDX23 (lysine site: K196) (UniProt Q9BUQ8) | 1.64 (active) |
| MYH9 (lysine site: K860) (UniProt P35579) | 2.67 |
| LDLR (lysine site: K596) (UniProt P01130) | 1.28 (active) |
| CD109 (lysine site: K494) (UniProt Q6YHK3) | 8.05 |

| Target | lysine labeling ratio R10:1 |
| --- | --- |
| F11R (lysine site: K97) (UniProt Q9Y624) | 18.5 |
| UniProt P16144 (lysine site: K392) | 0.94 (active) |
| UniProt P62263 (lysine site: K106) | 5.29 |
| CLSTN1 (lysine site: K322) (UniProt O94985) | 0.805 (active) |
| B2M (lysine site: K26) (UniProt P61769) | 10.1 |
| ENG (lysine site: K402) (UniProt P17813) | 2.25 |
| FAS (lysine site: K94) (UniProt P25445) | 2.69 |
| EZR (lysine site: K523) (UniProt P15311) | 1.87 (active) |
| EEF2 (lysine site: K572) (UniProt P13639) | 2.79 |
| EGFR (lysine site: K226) (UniProt P00533) | 11 |
| UniProt O00487 (lysine site: K154) | 0.527 (active) |
| FLNB (lysine site: K1780) (UniProt O75369) | 2.69 |
| PROCR (lysine site: K192) (UniProt Q9UNN8) | 2.15 |
| UniProt P62316 (lysine site: K118) | 6.15 |
| IGF2R (lysine site: K1579) (UniProt P11717) | 0.605 (active) |
| MYH9 (lysine site: K1389) (UniProt P35579) | 2.38 |
| CAPZA1 (lysine site: K19) (UniProt P52907) | 2.43 |
| EEF2 (lysine site: K407) (UniProt P13639) | 1.45 (active) |
| UniProt Q8WXI7 (lysine site: K13246) | 5.01 |
| FKBP4 (lysine site: K274) (UniProt Q02790) | 2.78 |
| IL17RA (lysine site: K274) (UniProt Q96F46) | 0.998 (active) |
| EHD2 (lysine site: K32) (UniProt Q9NZN4) | 2.92 |
| L1CAM (lysine site: K568) (UniProt P32004) | 3.06 |
| PPIA (lysine site: K133) (UniProt P62937) | 2.46 |
| GPI (lysine site: K440) (UniProt P06744) | 1.78 (active) |
| UniProt Q15149 (lysine site: K4584) | 0.906 (active) |

| Target | lysine labeling ratio R10:1 |
| --- | --- |
| FLNA (lysine site: K578) (UniProt P21333) | 1.25 (active) |
| SPTBN1 (lysine site: K2177) (UniProt Q01082) | 14.1 |
| ROBO1 (lysine site: K304) (UniProt Q9Y6N7) | 3.14 |
| ROBO1 (lysine site: K297) (UniProt Q9Y6N7) | 3.3 |
| RBMX (lysine site: K63) (UniProt P38159) | 1.66 (active) |
| UniProt O95980 (lysine site: K230) | 1.91 (active) |
| CD109 (lysine site: K1105) (UniProt Q6YHK3) | 1.09 (active) |
| LAMA5 (lysine site: K1227) (UniProt O15230) | 2.71 |
| IARS (lysine site: K132) (UniProt P41252) | 1.68 (active) |
| UniProt P07437 (lysine site: K58) | 2.92 |
| FLNB (lysine site: K1221) (UniProt O75369) | 3.74 |
| ITGB5 (lysine site: K519) (UniProt P18084) | 0.882 (active) |
| CCT2 (lysine site: K522) (UniProt P78371) | 3.39 |
| CDH13 (lysine site: K185) (UniProt P55290) | 4.74 |
| P4HB (lysine site: K309) (UniProt P07237) | 1.42 (active) |
| SMOC1 (lysine site: K308) (UniProt Q9H4F8) | 4.95 |
| PLOD2 (lysine site: K593) (UniProt O00469) | 1.21 (active) |
| TST (lysine site: K24) (UniProt Q16762) | 2.33 |
| UniProt Q15149 (lysine site: K2099) | 4.12 |
| SPTAN1 (lysine site: K719) (UniProt Q13813) | 3.93 |
| CCDC124 (lysine site: K94) (UniProt Q96CT7) | 4.68 |
| FLNA (lysine site: K1372) (UniProt P21333) | 2.93 |
| UniProt P05787 (lysine site: K8) | 5.03 |
| AGRN (lysine site: K1708) (UniProt O00468) | 2.99 |
| FAT1 (lysine site: K2562) (UniProt Q14517) | 1.58 (active) |
| HNRNPM (lysine site: K698) (UniProt P52272) | 0.67 (active) |

| Target | lysine labeling ratio R10:1 |
| --- | --- |
| EDIL3 (lysine site: K106) (UniProt O43854) | 2.57 |
| UniProt Q15286 (lysine site: K121) | 0.72 (active) |
| UniProt Q96TA1 (lysine site: K430) | 1.69 (active) |
| MYH9 (lysine site: K1835) (UniProt P35579) | 1.11 (active) |
| TFRC (lysine site: K205) (UniProt P02786) | 2.81 |
| PDCD6IP (lysine site: K690) (UniProt Q8WUM4) | 2.89 |
| UniProt Q9Y653 (lysine site: K107) | 2.31 |
| ITGA2 (lysine site: K821) (UniProt P17301) | 3.08 |
| RPL3 (lysine site: K373) (UniProt P39023) | 2.31 |
| UniProt Q13275 (lysine site: K581) | 3.3 |
| HSP90B1 (lysine site: K97) (UniProt P14625) | 5.42 |
| UniProt Q96TA1 (lysine site: K479) | 2.71 |
| ARPC2 (lysine site: K186) (UniProt O15144) | 1.46 (active) |
| MCAM (lysine site: K153) (UniProt P43121) | 4.14 |
| UniProt P60660 (lysine site: K98) | 3.79 |
| UniProt P60866 (lysine site: K75) | 1.91 (active) |
| LRPAP1 (lysine site: K323) (UniProt P30533) | 2.24 |
| UniProt Q6NZI2 (lysine site: K122) | 5.32 |
| XRCC6 (lysine site: K114) (UniProt P12956) | 2.12 |
| IGF1R (lysine site: K469) (UniProt P08069) | 3.98 |
| ENO1 (lysine site: K406) (UniProt P06733) | 10 |
| XRCC6 (lysine site: K338) (UniProt P12956) | 1.69 (active) |
| UniProt Q8WXI7 (lysine site: K14239) | 4.55 |
| FOLR1 (lysine site: K44) (UniProt P15328) | 1.8 (active) |
